Measurements from PubChem BioAssay (NCI).
About 83,000 compounds went through this panel and 20% of them were active in at least one assay; those are over-represented in the sample as a whole.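 Testing used 96-well plates and a 48-hour single-concentration exposure. Example: -40 means 40% of the starting cells died.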 Values without a mark were called inactive. The source made the active and inactive calls. The calls were made as follows: active = growth percent below 10; inactive = the rest.

test system: DU-145 prostate; test: NCI-60 one-dose screen, 48 h (100 = growth as untreated, 0 = no growth, -100 = all killed); settings: 10 µM unless noted

First: CN(C(=O)CN1C(=O)/C(=C/c2ccco2)SC1=S)C1CCS(=O)(=O)C1 (stereo not drawn)
Second: CCN(C(=O)CN1C(=O)/C(=C/c2ccco2)SC1=S)C1CCS(=O)(=O)C1 (stereo not drawn)
The growth of the first is higher: 103% for the first, 101% for the second.

Compared with Cc1ccc(Nc2nnc(-c3c[nH]c4ccccc34)o2)c(C)c1, Cc1ccc(-c2cc(-c3ccccc3)[nH]c(=O)c2C#N)cc1 is higher in growth: 16.5% for the first, 97.3% for the second.

First: Cc1ccccc1NC(=O)c1cccc(NC(=O)CCl)c1
Second: COc1ccc(/C=C/c2nc3ccccc3c(=O)n2CC(=O)Nc2ccccc2)cc1
The growth of the first is lower: 69.4% for the first, 78% for the second.

Going from Clc1ccc(CNc2nc(SCCN3CCOCC3)nc3c2cnn3CC(Cl)c2ccc(Br)cc2)cc1 (stereo not drawn) to Fc1cccc(CNc2nc(SCCN3CCOCC3)nc3c2cnn3CC(Cl)c2ccc(Br)cc2)c1 (stereo not drawn), the growth falls from 57.1% to 49.9%.

Compared with CCN1C(=O)N(CC)C2NNC(Sc3c(C(=O)O)c4ccccc4n(CC(C)C)c3=O)=NC21 (stereo not drawn), CCN1C(=O)N(CC)C2NNC(Sc3c(C(=O)O)c4ccccc4n(CCC(C)C)c3=O)=NC21 (stereo not drawn) is lower in growth: 20% for the first, 17.7% for the second.

Going from COc1ccc2[nH]c(=O)c(CSc3ccccc3Nc3nccc(-c4ccc5c(c4)OCO5)n3)cc2c1 to O=C1Nc2ccccc2/C1=C\c1ccc(OCC(=O)c2ccc(Br)cc2)cc1, the growth rises from 78.4% to 85.6%.

Going from COc1ccc(OC)c(Cn2cc(C#N)c(N)c2C(=O)c2ccc(Br)cc2)c1 to COc1cc(CNC(=O)C[C@H](C)CCC=C(C)C)ccc1OCc1cn(-c2ccc(Br)cc2)nn1, the growth rises from 79.1% to 92.7%.

Compared with Cc1ccc(C(C(=O)NC2CCCCC2)N(Cc2ccccc2Cl)C(=O)c2ccc(CN3CCOCC3)o2)o1 (stereo not drawn), CC1=C(C(=O)OCc2ccccc2)C(c2ccc(N(C)C)cc2)n2c(nc3ccccc32)N1 (stereo not drawn) is lower in growth: 101% for the first, 99.6% for the second.

First: Cc1nn(-c2ccccc2)c2nc(C)n(CC(=O)N/N=C/c3ccccc3O)c(=O)c12
Second: Cn1ncc2c(N)nc(Oc3ccccc3-c3ccccc3)nc21
The growth of the first is lower: 48.9% for the first, 73.1% for the second.

Going from CC1=C(C)C(=O)C(N2CCSCC2)=CC1=O to Cn1cc(Nc2ncnc(-c3ccc(N4CCCC4)c(C#N)c3)n2)cn1, the growth falls from 107% to 66.5%.

Going from NC(=O)c1ccc(-c2ccc3ncnc(N4CCc5cc(F)c(Cl)cc54)c3c2)cn1 to O=C(Nc1ccc(-c2ccc3c(c2)NC(=O)/C3=C\c2ccc[nH]2)cc1)Nc1ccc(Cl)c(C(F)(F)F)c1, the growth falls from 49.5% to 44.1%.

First: C=CC[n+]1cccc2c3ccccc3ccc21
Second: CCCCNc1ccc2c3c(cccc13)C(=O)N(c1cccc(-c3nn(-c4ccccc4)cc3-c3nc4ccccc4s3)c1)C2=O
The growth of the first is lower: 58.4% for the first, 106% for the second.

Going from COc1ccc2nc(NC(=O)c3ccc(N(C)C)cc3)sc2c1 to Cc1ccc(C(=O)Nc2cc(-c3ccncc3)cc(C(F)(F)F)c2)cc1C#Cc1cnc2cccnn12, the growth falls from 83.4% to 68.9%.

First: CN1C(=O)/C(=C/c2ccco2)S/C1=N/c1nccs1
Second: Nc1nn2c(-c3cc4cc(Br)ccc4oc3=O)ccnc2c1N=Nc1ccc(S(N)(=O)=O)cc1
The growth of the first is higher: 107% for the first, 99.7% for the second.

O=C(c1ccc(Cl)cc1)C1[C@H](c2ccccc2Cl)[C@@H](c2ccccc2)NC12C(=O)Nc1ccccc12 (stereo partly drawn) was tested, and the growth was -12.8% (active).
With CCc1ccc(SC2c3cc(OC)ccc3Oc3nc(N)c(C#N)c(N)c32)cc1 (stereo not drawn) the growth was 3.29% (active).
With O=C(N/N=C/c1ccc(B(O)O)s1)c1[nH]c2ccc(Br)cc2c1-c1ccccc1 the growth was -56.4% (active).
With Cc1ccc(Cl)cc1NC(=O)N/C(N)=N/c1nc2ccccc2s1 the growth was -35% (active).
In the case of CN(C)c1ccc(/C=C/c2n(Cc3ccc4ccccc4c3)c3ccccc3[n+]2Cc2ccc3ccccc3c2)cc1, the growth is reported as -43.3% (active).
In the case of O=C(N/N=C/c1ccoc1)c1[nH]c2ccc(Br)cc2c1-c1ccccc1, the growth is reported as -48.3% (active).
For COc1cccc2nc(Nc3cccc(NC(=O)c4ccc(CN5CCN(C)CC5)c(C(F)(F)F)c4)c3)ccc12, the growth was -83.5% (active).
For N/C(=N\c1nc2ccccc2s1)NC(=O)Nc1ccccc1[N+](=O)[O-], the growth was 1.45% (active).
In the case of COc1cc(/C=C/C(=O)c2cnn(-c3cc(=O)[nH]c4ccc(Br)cc34)c2C)cc(OC)c1OC, the growth is reported as -83.4% (active).
With S=C(Nc1ccc(OCc2nc3ccc(Cl)cc3[nH]2)cc1)NC1CCCCC1 the growth was 7.09% (active).
